Screening results (PubChem BioAssay)
POLH inh: inhibitors of human DNA polymerase eta; Potency, µM (series often up to 114 µM), actives largely listed as inhibitors; 390,000 tested, 1.2% active; AID 588591; recombinant Pol eta, fluorescent DNA replication assay
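Fluorescent replication assay: 50 nM final substrate added after a 15 min room-temperature compound preincubation with 10 nM enzyme. Signal taken at 0 min and again at 10 min.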
Pol iota inh: inhibitors of human DNA polymerase iota; Q9UNA4; Pol iota fluorescent replication assay, 10 min; Potency, µM (highest dose often 115 µM), actives largely listed as inhibitors; 390,000 tested, 1% active; AID 588590
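Pol iota at 10 nM preincubated 15 min with compounds at room temperature; reaction started with fluorescent substrate, 50 nM final. Fluorescence read kinetically at 0 and 10 min; buffer-only wells as negative control.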
Pol kappa inh: inhibitors of human DNA polymerase kappa. Q9UBT6. purified Pol kappa, fluorescent DNA synthesis assay, 10 min. 400,000 tested, 0.53% active. AID 588579. Potency, µM (titrated, usually from 107 µM), hits mostly inhibitors
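50 nM final substrate added after 15 min RT preincubation of 10 nM Pol kappa with compound; fluorescence read at 0 and 10 min.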
FEN1 inh: blocks human flap endonuclease 1. P39748. Recombinant FEN1 flap cleavage, fluorescence, 15 min. Potency, µM (highest dose often 114 µM), usual class: inhibitors. 390,000 tested, 0.35% active. AID 588795; also: nearly all actives have a fitted effect of over 65% in size
Target sequence (P39748 whole entry, looked up): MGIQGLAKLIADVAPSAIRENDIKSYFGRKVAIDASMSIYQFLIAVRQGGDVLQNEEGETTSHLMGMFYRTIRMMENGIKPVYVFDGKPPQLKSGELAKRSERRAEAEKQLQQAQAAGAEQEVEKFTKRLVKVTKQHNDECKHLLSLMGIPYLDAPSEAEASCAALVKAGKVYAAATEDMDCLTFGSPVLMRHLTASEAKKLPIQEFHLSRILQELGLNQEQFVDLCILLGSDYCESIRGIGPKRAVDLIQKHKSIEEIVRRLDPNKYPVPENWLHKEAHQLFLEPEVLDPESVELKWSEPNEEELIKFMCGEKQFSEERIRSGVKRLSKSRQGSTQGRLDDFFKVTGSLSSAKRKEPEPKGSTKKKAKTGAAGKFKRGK
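Enzyme 10 nM, 15 min RT preincubation with compound; start with substrate 50 nM final; reads at 0 and 15 min; qHTS titration, four-parameter Hill fit.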
PGK inhibitor: blocks T. brucei phosphoglycerate kinase. P07378. PGK/GAPDH coupled, Kinase-Glo luminescence, 60 min. Potency, µM (highest dose often 57.5 µM), usual class: inhibitors. 380,000 tested, 0.043% active. AID 602233; also: nearly all actives have a fitted effect of over 60% in size
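Luminescent ATP detection (Kinase-Glo Plus) follows a 60-minute room-temperature incubation, with wells lacking PGK as controls. Buffer: 100 mM TEA (pH 7.6), 5 mM MgCl2, 0.01% Tween-20. Coupling enzyme GAPDH (100 nM final) supplies unstable 1,3-BPG in-well.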
Pol beta inh: blocks human DNA polymerase beta activity | Potency, µM (titrated, usually from 114 µM), usual class: inhibitors | 340,000 tested, 1.3% active | Pol beta primer extension/strand displacement, fluorescence kinetic
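Pol beta (10 nM) and compounds were preincubated 15 min at room temperature, then 50 nM substrate (final) started primer extension/strand displacement. Reads were taken at 0 and 10 min; concentration-response data were fitted to a four-parameter Hill equation.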
TbPGK inh: blocks T. brucei phosphoglycerate kinase | shares compounds with Pol kappa inh | TbPGK coupled GAPDH assay, Kinase-Glo luminescence | Potency, µM (doses to about 57.5 µM), hits mostly inhibitors | 500 tested, 79% active | AID 686980; also: nearly all actives have a fitted effect of over 65% in size
POLI cherry-pick: Inhibitors of human DNA polymerase iota, confirmation; Potency, µM, usual class: inhibitors; 1,500 tested, 77% active; Pol iota primer extension, TAMRA/BHQ fluorescence; shares compounds with Pol kappa inh
Each line names hits and unclear results; the compound was inactive in the other large screens (follow-up assays come after a bar, where shown). Shown are actives, neighbours in structure and some others; about 2.4% of the full set was active somewhere. Calls follow the shape of the dose curve; as a rule, active = well fitted curve in the direction sought with a large enough effect; inconclusive = small, poorly fitted or top-dose-only effect, or another doubt; inactive = no such curve, though single readings can be large; an effect the other way counts as inactive or inconclusive.

CCCC(=O)O[C@]1(C(=O)CCl)[C@H](C)C[C@@H]2[C@H]3CCC4=CC(=O)C=C[C@]4(C)[C@@]3(F)C(=O)C[C@@]21C	none (no result: POLH inh, Pol iota inh, FEN1 inh, PGK inhibitor, Pol beta inh)
C(=C\c1ccnc2ccccc12)/c1ccc2c(c1)OCO2	none (no result: POLH inh, PGK inhibitor, Pol beta inh)
COc1ccc(N(CC(C)C)S(=O)(=O)c2nnc(NC(=O)c3cccs3)s2)cc1	POLH inh inconclusive
CSc1ccccc1NC(=O)C1=CC(c2ccc3c(c2)OCO3)=NS(=O)(=O)N1C	none
CCCOC(=O)c1cc(-c2ccc(C=O)o2)ccc1Cl	none
Cc1ccccc1Nc1nn2c(=O)c3ccc(C(=O)NCc4ccccc4)cc3nc2s1	POLH inh inconclusive, Pol iota inh 79µM, Pol beta inh 13µM | POLI cherry-pick inconclusive
Cc1ccc(N=C2NC(=O)S/C2=C\c2ccco2)cc1	Pol iota inh inconclusive, Pol beta inh 7.9µM | POLI cherry-pick 67
COc1ccc(NC(=O)c2ccccc2OCC(=O)Nc2ccc(Br)cc2)cc1	none (no result: POLH inh, PGK inhibitor, Pol beta inh)
Cc1ccc(-c2c(C3C4C=CCCC4(C)C(=O)N3Cc3ccccc3)ccc3ccccc23)cc1 (stereo unspecified)	none (no result: POLH inh, PGK inhibitor, Pol beta inh)
O=C(NCc1ccccc1)C1=C[C@@H](c2ccc(Br)cc2)C[C@@H](OCCCCO)O1	none
COc1cccc(NC(=O)Nc2ccc3nc(N4CCN(C)CC4)cc(C)c3c2)c1	POLH inh inconclusive, FEN1 inh inconclusive, Pol beta inh inconclusive
CC1=CC2=NC(=O)/C(=C\c3ccc(-c4cccc(Cl)c4)o3)C(=N)N2O1	POLH inh 5.6µM, Pol iota inh inconclusive, Pol beta inh inconclusive | POLI cherry-pick inconclusive
O=S(=O)(c1ccc(Cl)cc1)N1CCN(c2nc(Nc3cc(Cl)ccc3O)nc3ccccc23)CC1	none (no result: POLH inh, PGK inhibitor, Pol beta inh)
CC1=C(C(=O)Nc2cccnc2)C(c2cccc(O)c2)n2nc(SCc3ccccc3)nc2N1 (stereo unspecified)	POLH inh inconclusive, Pol iota inh 79µM | POLI cherry-pick inconclusive
Cc1nc(SC(C)C(=O)Nc2cccc(C(F)(F)F)c2)c2c(C)c(C(=O)O)sc2n1 (stereo unspecified)	POLH inh inconclusive, Pol kappa inh inconclusive, FEN1 inh inconclusive, Pol beta inh inconclusive | POLI cherry-pick 34
Cn1c(C(=O)NC2CCCCC2)cc2sccc21	PGK inhibitor inconclusive | TbPGK inh inconclusive
Cc1ccccc1C(=O)Nc1ccc2c(C#N)c3nc4ccccc4nc3n2c1	POLH inh 10µM, FEN1 inh inconclusive, Pol beta inh inconclusive | POLI cherry-pick inconclusive
CCN(CC)c1ccc(C(=C2C=CC(=[N+](CC)CC)C=C2)c2ccc(S(=O)(=O)O)cc2S(=O)(=O)[O-])cc1	POLH inh 20µM, Pol iota inh inconclusive, FEN1 inh inconclusive, PGK inhibitor inconclusive (no result: Pol beta inh) | TbPGK inh 16µM
COc1ccc(N(C(=O)c2snc(C(N)=O)c2N)C(C(=O)NC2CCCC2)c2cccs2)cc1OC (stereo unspecified)	POLH inh inconclusive, Pol iota inh 8.9µM, Pol beta inh inconclusive | POLI cherry-pick inconclusive
C[C@@H]1O[C@@H](O[C@@H]2[C@@H](O)[C@H](OCCc3ccc(O)c(O)c3)O[C@H](CO)[C@H]2OC(=O)/C=C/c2ccc(O)c(O)c2)[C@H](O)[C@H](O)[C@H]1O	Pol iota inh inconclusive, Pol kappa inh 22µM, FEN1 inh inconclusive (no result: Pol beta inh) | POLI cherry-pick 21
CCCCCCCCCCCCCCCC[n+]1ccc(C)cc1	FEN1 inh inconclusive (no result: POLH inh, PGK inhibitor, Pol beta inh)
Cc1ccc2nc(CO)[nH]c2c1	none (no result: POLH inh, PGK inhibitor, Pol beta inh)
